PI5P4K alpha inh = blocks human PI5P4K alpha kinase activity; P48426; PI5P4Kalpha enzyme, ADP-Glo luminescence, 60 min; stronger effect = lower value; max response, %; hit rate 1.2% among 330,000; AID 652105; active = max response of -50% or lower; inconclusive = between -30% and -50%; inactive = -30% or higher; also: value at the top dose of about 77 µM; % is scaled to controls: 0 for no effect and ±100 for the full control effect
Target sequence (P48426 whole entry, looked up): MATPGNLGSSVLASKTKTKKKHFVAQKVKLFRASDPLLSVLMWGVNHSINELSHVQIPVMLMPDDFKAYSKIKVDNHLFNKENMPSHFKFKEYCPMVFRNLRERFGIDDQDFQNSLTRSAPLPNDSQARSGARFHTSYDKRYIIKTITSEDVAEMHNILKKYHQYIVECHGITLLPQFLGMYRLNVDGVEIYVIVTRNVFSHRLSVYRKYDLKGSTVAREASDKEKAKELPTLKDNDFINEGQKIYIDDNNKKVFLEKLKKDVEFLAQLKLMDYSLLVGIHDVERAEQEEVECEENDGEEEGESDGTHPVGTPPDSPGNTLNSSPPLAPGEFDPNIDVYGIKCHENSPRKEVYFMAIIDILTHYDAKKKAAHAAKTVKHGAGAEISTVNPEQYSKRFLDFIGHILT
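PI5P4Kalpha ADP-Glo assay; 5 microM ATP final; 60 min RT reaction; HEPES pH 7.4/EGTA/CHAPS, 5% DMSO; controls lacking substrate or enzyme; luminescent end-point.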
HP1b chromo inh = inhibitors of HP1-beta chromodomain binding to methylated histone tails; Potency, µM (doses to about 114 µM), inactives show top-dose activity change, negative = inhibition, usual class: inhibitors; P83916; AlphaScreen HP1-beta / biotin-H3K9me3 peptide binding; hit rate 0.56% among 390,000; also: potency is read from the fitted curve at half-maximal effect; nearly all actives have a fitted effect of over 70% in size
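AlphaScreen: HP1-beta (50 nM) preformed 30 min with biotin-H3(1-18)K9me3 peptide (50 nM) in PBS pH 7.4, 0.01% Tween-20. Compound added for 30 min at RT, then streptavidin donor/nickel chelate acceptor beads (10 ug/mL) for 30 min.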
BAZ2B block = BAZ2B (human) inhibition; Q9UIF8; AlphaScreen BAZ2B-H3K14Ac peptide displacement; Potency, µM (series often up to 114 µM), without a hit: top-dose activity change, negative = inhibition, hits mostly inhibitors; hit rate 4.4% among 360,000; AID 504333; also: potency is read from the fitted curve at half-maximal effect; % is scaled to controls: 0 for no effect and ±100 for the full control effect; nearly all actives have a fitted effect of over 60% in size
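BAZ2B 50 nM plus b-H3(5-23)K14Ac 50 nM, PBS pH 7.4/0.01% Tween-20, 30 min RT; compound added (max 110 uM), 30 min RT; streptavidin donor/Ni-chelate acceptor beads 10 ug/mL final, 20 min dark; AlphaScreen read.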
JMJD2A Tudor inh = inhibitors of human JMJD2A Tudor domain | AlphaScreen JMJD2A-Tudor / H3K4me3 peptide binding | O75164 | hit rate 4.4% among 390,000 | Potency, µM (series often up to 114 µM), inactives show at the top dose activity change, negative = inhibition, usual class: inhibitors; also: potency is read from the fitted curve at half-maximal effect; % is scaled to controls: 0 for no effect and ±100 for the full control effect; nearly all actives have a fitted effect of over 50% in size
G9a inh = inhibitors of human histone lysine methyltransferase G9a; Q96KQ7; G9a H3K9 monomethylation, AlphaScreen, 2 h; Potency, µM (highest dose often 102 µM), without a hit: top-dose activity, negative = inhibition, hits mostly inhibitors; hit rate 8.8% among 350,000; also: potency is read from the fitted curve at half-maximal effect; % is scaled to controls: 0 for no effect and ±100 for the full control effect; nearly all actives have a fitted effect of over 75% in size
Target sequence (Q96KQ7 913-1193 limits assumed): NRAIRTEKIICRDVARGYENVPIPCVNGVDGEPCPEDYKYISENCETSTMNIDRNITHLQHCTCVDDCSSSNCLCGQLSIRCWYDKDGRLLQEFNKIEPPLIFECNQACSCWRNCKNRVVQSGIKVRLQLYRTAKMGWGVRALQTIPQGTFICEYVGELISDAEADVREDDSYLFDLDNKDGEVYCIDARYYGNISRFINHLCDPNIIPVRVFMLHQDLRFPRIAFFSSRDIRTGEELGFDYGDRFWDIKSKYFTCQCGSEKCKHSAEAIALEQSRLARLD
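AlphaScreen detection with an anti-monomethyl H3K9 antibody quantified product after a 2 h room-temperature reaction containing 500 nM biotinylated H3K9 peptide, 20 µM SAM and 20 nM enzyme, which had been preincubated 15 min with compound.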
PLK1 PBD block = PLK1 (human) polo-box domain binding inhibition; P53350; Plk1 PBD binding of FITC phosphopeptide, fluorescence polarization; Potency, µM, for inactives: max response, negative = inhibition, usual class: inhibitors; hit rate 2.8% among 360,000; AID 720504; also: potency is read from the fitted curve at half-maximal effect; series mostly up to about 57 µM; % is scaled to controls: 0 for no effect and ±100 for the full control effect; nearly all actives have a fitted effect of over 65% in size
* marks the source's active call; other numbers are inactive results; ? = inconclusive; . = no result given; [ ] = remark or other dose. Shown are actives, neighbours in structure and some others; about 12% of the full set was active somewhere. Unless noted, calls follow the shape of the dose curve; as a rule, active = well fitted curve in the direction sought with a large enough effect; inconclusive = small, poorly fitted or top-dose-only effect, or another doubt; inactive = no such curve, though single readings can be large; an effect the other way counts as inactive or inconclusive.

SMILES	PI5P4K alpha inh	HP1b chromo inh	BAZ2B block	JMJD2A Tudor inh	G9a inh	PLK1 PBD block
CN(C)c1ccc(-c2ccc3ncnc(N(C)Cc4ccco4)c3c2)cc1	.	.	.	.	-14%[0.501 µM]	.
C#CCOCCOCCOCCNc1nc(N2CCN(C(=O)CCCCCCCCCCNC(=O)[C@H]([C@@H](C)CC)n3cc(CCCCCN)nn3)CC2)nc(N2CCN(C(=O)CCCCCCCCCCNC(=O)[C@H]([C@@H](C)CC)n3cc(CCCCN=C(N)N)nn3)CC2)n1	.	.	56µM*	.	14%[2.33 µM]	.
C[C@H](NC(=O)c1nc[nH]c1C(=O)OCc1ccccc1)c1ccccc1	3	63%	4%	-9%	1%[0.501 µM]	-8%
CCOc1ccccc1/C=C/c1nc2ccccc2[nH]c1=O	-18	31%	0%	?	.	3.8µM*
CCOC(=O)Cc1nnc(NC(=O)c2cccc(OCC)c2)s1	-6	23%	-8%	?	12%[12.7 µM]	-11%
C#CCOCCOCCOCCNc1nc(N2CCOCC2)nc(N2CCN(C(=O)Cn3cc(CC(C)O)nn3)CC2)n1 (centres undefined)	7	22%	-14%	-18%	79µM*	-7%
Cc1cccc(N2CCN(C(=O)CCn3c(=O)c4cccn4c4cccnc43)CC2)c1C	.	13%	-11%	-15%	-4%[59 µM]	.
O=C(NCc1ccccc1Cl)c1ccc2nc([C@H]3C[C@H](O)[C@@H](CO)O3)[nH]c2c1	-1	.	.	.	.	-15%
CCOc1ccc(NC(=O)c2ccc3nc(C(C)C)oc3c2)cc1	.	28%[57 µM]	-11%	-4%	5%[59 µM]	.
COc1cc(/C=N/NC(=O)CC#N)cc(Br)c1O	?	?	50µM*	35µM*	1%	11µM*
CCc1ccc2[nH]c(C(=O)Nc3ccc4c(c3)OCO4)cc2c1	-13	-17%	-33%	?	22µM*	-17%
CS(=O)(=O)c1cnc2c(S(=O)(=O)c3ccccc3)cnn2c1N	4	1%	-25%	28µM*	?	-7%
O=C(c1ccc(S(=O)(=O)Cc2ccccc2F)c([N+](=O)[O-])c1)N1CCCC1	-25	-8%	-22%	?	-40%	24µM*
Cc1ccc(/C=N/n2cc(-c3ccccc3)[nH]c2=S)s1	-13	31%	-26%	?	?	-10%
Nc1nc(Cl)nc2c1ncn2[C@@H]1O[C@H](COP(=O)(O)OP(=O)(O)OP(=O)(O)O)[C@@H](O)[C@H]1O	.	.	.	.	27µM*	.
CC(=O)Nc1ccc(-c2csc(NC(=O)Cc3ccccc3F)n2)cc1	?	-16%	-28%	-29%	40µM*	-4%
COc1cc2c(C#N)c(N3CCc4ccccc4C3)nc(N)c2c(N)n1	?	-21%	?	4.5µM*	-3%[12.7 µM]	-14%
CCc1ccc(C(=O)c2cn(CC(=O)Nc3ccc4c(c3)OCO4)c3cc(OC)c(OC)cc3c2=O)cc1	.	26%	79µM*	-35%	-28%[59 µM]	.
O=C(CN1C(=O)S/C(=C\c2ccccc2)C1=O)NCCCn1ccnc1	8	30%	?	?	35µM*	?
COc1ccc(OC)c(/C=C(\C#N)c2nc(-c3ccc(F)cc3)cs2)c1	.	107%	94%	-67%	98%[59 µM]	.
O=C(Nc1ncnc2sc3c(c12)CCCC3)c1ccncc1	0	12%	-20%	3%	45µM*	-10%
CCCN1C(=O)c2ccccc2NC1c1ccc(Cl)c(Cl)c1 (centres undefined)	8	37%	1%	-17%	-2%[2.33 µM]	21µM*
CCc1ccc(NC(=O)Nn2cnnc2)cc1	1	28%	-17%	-10%	8%	-1%
N#C/C(=C\c1ccccc1[N+](=O)[O-])c1nc(C2CC2)cs1	-3	?	28µM*	32µM*	20µM*	-8%
O=C(Nc1ccc(F)cc1)C(=O)c1c(O)[nH]c2ccc([N+](=O)[O-])cc12	-3	-17%	?	?	32µM*	?
SMILES	PI5P4K alpha inh	HP1b chromo inh	BAZ2B block	JMJD2A Tudor inh	G9a inh	PLK1 PBD block
Cc1cc(C)cc(NC(=O)Nc2ccc(N3CCCCC3)cc2)c1	-3	16%	-27%	-21%	8.9µM*	2%
Cc1ccc(/C=C2\SC(=S)N(C(Cc3ccccc3)C(=O)O)C2=O)cc1 (centres undefined)	11	-14%	?	?	?	?
O=C(c1ccccc1)N1CCc2ccccc21	3	29%	-13%	4%	-6%[12.7 µM]	-5%
CCOc1ccc(NCc2cccn2-c2nnc(N3CCC(C(=O)NCc4ccccc4Cl)CC3)s2)cc1	.	24%	-19%	-24%	?	.
CC1(c2nc3ccccc3[nH]2)CCC2=Nc3ccccc3CN21 (centres undefined)	8	.	.	.	.	-6%
Cn1c2ccccc2c(=O)c2ccc(C#Cc3ccc(N)cc3)cc21	1	87%	-26%	23%	50µM*	19%
O=S1(=O)CCC(NCC2CCCO2)C1 (centres undefined)	0	25%	-31%	-20%	50µM*	-5%
Fc1ccc(CSc2nncn3c2cc2occc23)c(Cl)c1	.	-3%	?	-30%	?	.
COc1cccc(NS(=O)(=O)c2ccc(NC(C)=O)cc2)c1	.	23%	-4%	-3%	-41%[59 µM]	0%
COc1ccc2cc3cc(C(=O)N4CC(C)CC(C)C4)oc3nc2c1 (centres undefined)	3	35%	-2%	-3%	21%	0%
O=C(NCCc1nc2ccccc2n1CCCOc1ccccc1Cl)C1CCCCC1	.	20%[57 µM]	.	-14%[57.1 µM]	.	.
Cc1ccc(F)cc1NC(=O)C1C2CCC(O2)C1C(=O)O (centres undefined)	0	19%	25%	-24%	79µM*	4%
CCOc1ccc(N/C(=C(/C(Cl)=C(Cl)Cl)[N+](=O)[O-])n2cncn2)cc1	.	.	8.9µM*	.	25µM*	.
CCCN(C(=O)c1coc(=O)c2ccccc12)c1ccccc1C	.	23%	10%	6%	2%[59 µM]	.
COc1cc2c(cc1OC)C1=C(C#N)CN(C3CCCCC3)CN1CC2	3	14%	?	?	45µM*	-5%
CCOc1ccc(C(=O)Cc2ccccc2)cc1	1	62%	.	10%	.	-4%
O=C(c1cc(COc2c(F)cccc2F)on1)N1CCCCCC1	-5	28%	-7%	17%	.	-14%
CC(C)=CCC/C(C)=C/C(N)=O	4	17%[57 µM]	-37%	-8%	18%	-14%
C#CCOCCOCCOCCNc1nc(N2CCN(C(=O)Cn3cc(CCCN=C(N)N)nn3)CC2)nc(N2CCN(C(=O)Cn3cc(CC(C)O)nn3)CC2)n1 (centres undefined)	-3	41%	.	-2%	.	2%

Screening results deposited in PubChem by National Center for Advancing Translational Sciences (NCATS).
